Source: PubChem BioAssay
HSF1 inhib = HSF1 inhibition; NIH3T3-HGL HSE-luciferase, MG132-induced, luminescence 8 h; hits give low values; activity change, negative = inhibition, % at 7.5 µM (by protocol); hit rate 0.77% among 300,000; AID 2098;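 active = more than half of replicate wells show activity change below -50%, luminescence cut by over half; inconclusive = some wells, but at most half, below -50%; inactive = no replicate well below -50%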;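 note: luciferase reports HSF-1 transcriptional activity via heat shock element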
Platelet DG rel = modulates dense granule release in human platelets | hit rate 0.22% among 300,000 | human platelet-rich plasma, SFLLRN dense granule ATP release, luminescence | inhibition, %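 (compounds screened at 7.5 µM in platelet-rich plasma)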 | AID 1663;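 active = mean replicate score, as percent of positive control, at or above 50; inconclusive = mean below 50 but at least one replicate at or above 50; inactive = mean and every replicate below 50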
dFosB act = enhances mouse delta FosB homodimer DNA binding | P13346 | purified delta FosB, TAMRA-CDK5 oligo fluorescence polarization; percent of positive-control signal above neutral wells | activation, % at 25 µM | hit rate 0.99% among 340,000;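 active = mean activation above about 17%, with every replicate also reaching it, limit read from the data, passing the limit was not always enough; inconclusive = only one of the two conditions met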
Target sequence (P13346 whole entry, looked up): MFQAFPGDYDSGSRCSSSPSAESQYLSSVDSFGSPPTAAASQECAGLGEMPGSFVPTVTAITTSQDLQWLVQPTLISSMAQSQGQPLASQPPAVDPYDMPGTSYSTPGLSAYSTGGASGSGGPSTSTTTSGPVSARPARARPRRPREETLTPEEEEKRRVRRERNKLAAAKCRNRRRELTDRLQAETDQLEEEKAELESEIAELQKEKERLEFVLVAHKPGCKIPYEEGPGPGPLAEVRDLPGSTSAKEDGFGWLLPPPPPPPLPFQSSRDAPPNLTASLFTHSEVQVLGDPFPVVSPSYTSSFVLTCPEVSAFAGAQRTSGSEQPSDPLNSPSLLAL
HSP90 refold inh = inhibitors of HSP90 luciferase refolding in rabbit reticulocyte lysate; AID 1789; luciferase refolding luminescence, 3 h; inhibition, % at 5.6 µM; hit rate 0.91% among 290,000;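 active = inhibition above the screen-wide mean plus 3 SD, computed separately per campaign, cut at about 16% in these data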;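 note: inhibitors lower the luminescence because luciferase stays unfolded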
HSF1 activator = increases HSF-1 driven luciferase reporter signal. NIH3T3-HGL HSF-1 luciferase reporter, MG132, 8 h; 100% = twice DMSO control signal. activation, % at 9 µM. hit rate 1.7% among 300,000. AID 504408;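 active = mean replicate activation of at least 50% with a set share of replicates each reaching 50%; inconclusive = only one of those two conditions met; inactive = mean below 50% and too few replicates reaching it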
MPTP block = permeability transition pore inhibition; isolated mouse mitochondria, Ca2+ swelling absorbance, 30 min; inhibition, % at 10 µM; hit rate 1.4% among 360,000; AID 602449;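 active = inhibition of 50% or more, scaled per plate between neutral and stimulator controls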
MPTP counter = membrane potential counter-screen of mitochondrial pore inhibitors; shares compounds with MPTP block; isolated mitochondria, Rhodamine 123 fluorescence; inhibition, % at 10 µM; hit rate 78% among 5,000; in the data active = inhibition above about 22%
MPTP swell DR = dose response confirmation of mitochondrial permeability transition pore inhibitors; shares compounds with MPTP block; isolated mitochondria swelling, absorbance; IC50, µM; hit rate 58% among 780; in the data active = IC50 below about 20 µM
MPTP cs DR = counter-screen for mitochondrial permeability transition pore inhibitors, dose response; shares compounds with MPTP block; isolated mitochondria counterscreen, fluorescence read-out; IC50, µM; hit rate 49% among 780; in the data active = IC50 below about 80 µM
A number is an active result; – = inactive; ? = inconclusive; · = no result shown. Hits are enriched below; roughly 4.9% of the tested compounds scored in any of these assays.

SMILES	HSF1 inhib	Platelet DG rel	dFosB act	HSP90 refold inh	HSF1 activator	MPTP block	MPTP counter	others
Cc1sc2ncnc(N3CCN(S(=O)(=O)c4ccc(Br)cc4)CC3)c2c1C	–	–	–	–	–	92.8	109.6
Cc1nc2ccccc2c(N)c1C(=O)/C=C/c1ccccc1	–	–	–	–	64	96	84
CCCOc1ccc(C(=O)NNC(=S)NC(=O)c2cc(-c3ccc(Cl)cc3)nc3ccccc23)cc1	–	–	–	–	–	93	20
Cc1ccc(NC(=O)CSc2ncnc3ccccc23)cc1S(=O)(=O)N1CCCCCC1	–	–	–	–	–	62	81
O=C(NS(=O)(=O)c1ccc2ccc(S(=O)(=O)NCCSc3ccccc3)cc2c1)c1cccc2ccccc12	·	·	·	·	·	–	·
CC1CCc2nc3sc4c(c3c(N)c2C1)CCCC4 (stereo unspecified)	–	–	–	–	–	88	81
Cc1cc(C)cc(C(=O)Nc2cccnc2Cl)c1	–	–	–	–	–	–	·
COc1ccc(C=C2C(=O)c3ccccc3C2=O)cc1O	–	–	–	–	–	–	·
CN(Cc1cccnc1)C(=O)c1cc(COc2ccc3c(c2)CCCC3)on1	–	–	–	–	–	67	85
CCOC(=O)C1(CCOc2ccccc2)CCN(Cc2ccc(O)c(OCC)c2)CC1	–	–	–	–	–	–	·
O=C(c1ccccc1)N(Cc1cccc(Br)c1)C1CCS(=O)(=O)C1 (stereo unspecified)	–	–	–	–	–	–	·
Cc1cccc(CSC(Nc2ccc(F)cc2)=C(C#N)C#N)c1	–	–	–	–	–	97	93
O=C(c1ccc2c(=O)n(C3CCCC3)c(=S)[nH]c2c1)N1CCc2ccccc21	–	–	–	–	91	80	69
Nc1cccc2c1C(=O)N(Cc1cccc(Cl)c1)C2=O	–	–	–	–	–	–	·
Cc1cnc(CNC(=O)C2(C)CCCN2CC(C)C)cn1 (stereo unspecified)	·	·	·	·	·	–	·
CCc1ccccc1Oc1nc(NCCOC)nc2cc(-c3ccccc3)sc12	·	·	·	·	·	–	·
CC(C)(C)CC(=O)Nc1nnc(C(F)(F)F)s1	–	–	–	–	–	–	·
CN(C)S(=O)(=O)Oc1ccc(C(=O)Nc2cccc(Cl)c2)cc1	–	–	–	–	–	–	·
Oc1ccc(/C=N/NC(=S)NCc2ccco2)cc1	–	–	–	–	–	–	·
Cc1cc(C)c2c(=O)n3c(nc2c1)C(CC(C)C)NC(=O)c1cccnc1-3 (stereo unspecified)	·	·	·	·	·	–	·
Cc1ccc(CNc2nc(Cl)c(C#N)s2)cc1	–	–	–	–	–	67.1	76.6
O=C1NC(c2ccc(Cl)c([N+](=O)[O-])c2)Nc2ccccc21 (stereo unspecified)	–	–	–	–	–	–	·
Cc1sc2ncnc(N3CCN(S(=O)(=O)c4ccc(C(C)(C)C)cc4)CC3)c2c1C	·	·	–	·	·	100.5	100.4
O=c1cc(C(F)(F)F)[nH]c2ccc(OC(F)(F)F)cc12	–	–	·	–	–	64	85
O=C(CSc1ncnc2c1sc1ccccc12)Nc1ccc(Br)cc1	–	–	–	–	–	54	37
N=C1/C(=C/c2coc3ccccc3c2=O)C(=O)N=C2SC(c3ccco3)=NN12	–	–	·	–	–	64	71
COc1cc(NS(=O)(=O)c2ccc(-n3cccn3)cc2)cc(OC)c1	·	·	·	·	·	60	71
O=C(CNC(=O)c1cccc(Br)c1)N/N=C/c1cccs1	–	–	–	–	–	–	·
CC(C)[C@H](NC(=O)[C@@H]1Cc2ccccc2CN1)C(=O)Nc1ccc2c(c1)OCCO2	–	–	–	–	–	–	·
Cc1ccccc1S(=O)(=O)Oc1cccc2c(O)cccc12	–	–	–	–	–	–	·
